Bioassay records deposited in PubChem by National Center for Advancing Translational Sciences (NCATS).
JMJD2E inh – JMJD2E (human) inhibition; B2RXH2; JMJD2E catalytic domain, FDH-coupled NADH fluorescence (FDH is formaldehyde dehydrogenase); Potency, µM (titrated, usually from 57.1 µM), inactives show top-dose activity change, negative = inhibition, most hits filed as inhibitors; 230,000 tested, 1.6% active; active means well fitted inhibition curve with a large enough effect, not every such curve was filed as active; inconclusive means small, poorly fitted or top-dose-only effect, or another doubt; inactive means no such curve, though single readings can be large or run the other way;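 further: 0% = wells with enzyme and -100% = buffer wells without enzyme; nearly all actives have a fitted effect of over 50% in size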
TDP1 block – inhibitors of human tyrosyl-DNA phosphodiesterase TDP1; Potency, µM (series often up to 130 µM), without a hit: at the top dose activity change, negative = inhibition, most hits filed as inhibitors; 350,000 tested, 0.28% active; recombinant TDP1, AlphaScreen DNA substrate cleavage; Q9NUW8; further: nearly all actives have a fitted effect of over 40% in size
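Steps: enzyme plus compound, 15 min RT; add biotin/phosphotyrosine-FITC oligonucleotide (15 nM final), react 5 min; add donor/acceptor beads (10 ug/ml final), 10 min; read AlphaScreen. Tdp1 at 1 nM final.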
BLM helicase inh – Bloom syndrome helicase (human) inhibition. 350,000 tested, 0.2% active. Potency, µM (doses to about 56.1 µM), inactives show top-dose activity change, negative = inhibition, most hits filed as inhibitors. recombinant BLM DNA unwinding, fluorescence dequenching;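 further: plate controls were vehicle for no effect and no enzyme for full effect; nearly all actives have a fitted effect of over 35% in size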
RECQ1 helicase – blocks DNA unwinding by human RECQ1 | 240,000 tested, 0.54% active | P46063 | RECQ1 DNA unwinding, red fluorescence kinetic read | Potency, µM (doses to about 57.3 µM), for the others: at the top dose activity, negative = inhibition, hits mostly inhibitors;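 further: plate controls were vehicle for no effect and no enzyme for full effect; nearly all actives have a fitted effect of over 30% in size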
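50 nM RECQ1T1 preincubated 15 min with compound in Tris pH 8.0 buffer with MgCl2, DTT, Tween-20 and 2.5 ug/ml poly(dI-dC); started with 200 nM TAMRA/BHQ-2 forked duplex and 2 mM ATP. Unwinding read as fluorescence (525/598 nm), two reads 2 h apart.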
APE1 inh – inhibitors of human APE1 endonuclease; recombinant APE1, TAMRA/BHQ-2 abasic DNA cleavage fluorescence; Potency, µM (doses to about 65.8 µM), for the others: at the highest dose activity change, negative = inhibition, usual class: inhibitors; AID 2517; 350,000 tested, 0.35% active; P27695;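 further: plate controls were vehicle for no effect and reference inhibitor for full effect; nearly all actives have a fitted effect of over 55% in size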
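APE1 at 0.75 nM final was preincubated with compound 15 min at room temperature, then 50 nM double-stranded THF abasic-site substrate (5'-TAMRA/3'-BHQ-2) was added. Fluorescence (ex 525/em 598 nm) was read kinetically; third-minus-first read gave activity.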
L3MBTL1 block – inhibitors of human L3MBTL1 | Q9Y468 | AlphaScreen L3MBTL1–H3K9me1 peptide binding | Potency, µM (doses to about 57.1 µM), inactives show top-dose activity, negative = inhibition, hits mostly inhibitors | 230,000 tested, 0.66% active | AID 485360; further: nearly all actives have a fitted effect of over 60% in size
Target sequence (Q9Y468 whole entry, looked up): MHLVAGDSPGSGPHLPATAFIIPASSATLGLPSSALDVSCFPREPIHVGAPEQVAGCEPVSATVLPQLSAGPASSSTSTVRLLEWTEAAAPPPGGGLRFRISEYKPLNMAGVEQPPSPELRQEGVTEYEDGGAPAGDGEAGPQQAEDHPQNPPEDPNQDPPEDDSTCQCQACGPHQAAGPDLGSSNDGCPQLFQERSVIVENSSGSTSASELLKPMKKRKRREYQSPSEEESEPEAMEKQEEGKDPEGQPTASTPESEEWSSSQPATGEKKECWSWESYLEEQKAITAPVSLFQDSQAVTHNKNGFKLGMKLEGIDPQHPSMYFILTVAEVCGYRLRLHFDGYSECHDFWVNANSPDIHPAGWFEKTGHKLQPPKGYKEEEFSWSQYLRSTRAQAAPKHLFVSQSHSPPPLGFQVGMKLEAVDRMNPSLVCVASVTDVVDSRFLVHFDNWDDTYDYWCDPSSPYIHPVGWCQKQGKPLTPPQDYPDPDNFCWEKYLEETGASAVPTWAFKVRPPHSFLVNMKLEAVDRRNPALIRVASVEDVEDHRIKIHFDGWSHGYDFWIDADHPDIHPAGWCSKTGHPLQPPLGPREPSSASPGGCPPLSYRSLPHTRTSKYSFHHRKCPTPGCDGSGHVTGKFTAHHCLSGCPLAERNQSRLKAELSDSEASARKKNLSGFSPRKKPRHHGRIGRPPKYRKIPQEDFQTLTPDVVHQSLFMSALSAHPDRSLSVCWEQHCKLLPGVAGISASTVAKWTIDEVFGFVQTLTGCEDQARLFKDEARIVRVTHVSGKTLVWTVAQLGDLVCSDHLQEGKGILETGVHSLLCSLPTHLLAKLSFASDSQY
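Displacement of a biotinylated histone H3(1-15) peptide monomethylated at Lys9 (75 nM) from L3MBTL1 (50 nM) was measured by AlphaScreen after a 30 min room-temperature compound incubation; cefsulodin titration served as intraplate control.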
* = called active by the depositor; i = inactive; ? = inconclusive; / = no result given; ! = a repeat was not active; [ ] = dose if it differs, or a comment. Only a selection was taken, and hits are over-represented in it overall. Unless noted, the call rests on the fitted dose curve; in most records, active means well fitted curve in the direction sought with a large enough effect; inconclusive means small, poorly fitted or top-dose-only effect, or another doubt; inactive means no such curve, though single readings can be large; an effect the other way counts as inactive or inconclusive. Unless noted, on the % scale 0 is the no-effect control and ±100 the full control effect; potency means the concentration at half of the fitted maximal effect.

SMILES	JMJD2E inh	TDP1 block	BLM helicase inh	RECQ1 helicase	APE1 inh	L3MBTL1 block
C/C(=N/NC(=O)c1ccncc1)C1=C(O)CC(C)(C)CC1=O	14µM*	5%	1%	-6%	-4%	-1%
Clc1cc2cccnc2c2ncccc12	/	0%	/	/	-18%	10µM*
Cc1ccc(C)c(CN2C(=O)c3ccccc3S(=O)(=O)c3ccc(C(=O)N(C)C4CCCCC4)cc32)c1	/	8%	-9%	/	/	/
S=c1[nH]nc(-c2ccccn2)n1/N=C/c1ccc(Br)s1	-16%	-6%	7%	-6%	21%	28µM*
Clc1ccccc1OCc1nnc(-c2ccccc2Br)o1	-3%	-10%	-8%	i	8%	27%
CCCCCCNC(=O)N[C@H](C(=O)NCCC[C@H]1CN2C(=NC[C@H]2C)N1CCC(c1ccccc1)c1ccccc1)C(C)O (some centres undefined)	20µM*	4%	1%	i	?	/
CCN(C(=O)COC(=O)Cc1coc2cc(C)ccc12)c1c(N)n(Cc2ccccc2)c(=O)[nH]c1=O	/	-4%	/	/	4%	-3%
CC(C)c1ccccc1NC(=O)CNCCc1ccc(C(F)(F)F)cc1	3.2µM*	/	-15%	-1%	?	/
COc1cc(NC(=O)CCc2c(C)nc3c4c(C)cc(C)nc4nn3c2C)cc(OC)c1	/	3%	-15%	/	/	/
Cc1sc2ncnc(N/N=C/c3ccccc3O)c2c1C	25µM*	8%	-8%	-3%	-9%	?
Cc1ccc(NCc2ccc(O)c3ncccc23)c(F)c1	/	1%	/	/	/	/
CC(=O)c1cccc(NC(=O)CSc2nc(=O)n(Cc3ccco3)c3c2CCC3)c1	/	8%	4%	/	/	/
O=C(OC1CCCCC1)c1ccc2c(c1)C1C=CCC1C(C(=O)O)N2 (centres undefined)	-21%	-5%	16µM*	7.9µM*	?	3.2µM*
O=c1nc(N/N=C/c2ccccn2)cn[nH]1	10µM*	5%	1%	-2%	6%	5µM*
CC(=O)C(=O)O	/	-2%	-6%	-3%	-2%	/
COc1cccc(/C=N/NC(=O)C(=O)NCc2cccnc2)c1OC	8%	8%	-1%	i	4%	-3%
Cc1ccc(S(=O)(=O)N(CC(=O)O)Cc2ccco2)cc1	-16%	22µM*	-3%	-19%	14µM*	/
COc1c(O)cc(O)cc1O	-18%	20µM*	-10%	4%	16µM*	/
COC(=O)c1sc(-c2ccccc2)cc1NC(=O)Nc1ccc(F)cc1	/	5%	-9%	/	/	/
O=C(O)c1cccc(COc2ccc3c(c2)CCC3)c1	11%	1%	1%	1%	?	22µM*
N[C@H](C(=O)O)c1cc(O)cc(O)c1	16µM*!	4%[56.1 µM]	-1%	?	?	/
CN(C)CCCNc1c2ccccc2nc2ccccc12	/	/	169%	/	9.5µM*	/
O=c1/c(=C/c2ccccn2)sc2nc3ccccc3n12	-7%	4%	-8%	-8%	-2%	5%
COc1cc(/C=C2\C(=O)N(c3ccc(NC(C)=O)cc3)N=C2c2ccccc2)ccc1O	-26%	8%	0%	30%	?	-3%
COc1cccc2cc(C(=O)NCCc3c(C)[nH]c4ccc(F)cc34)c(=O)oc12	/	5%	-2%	/	/	/
SMILES	JMJD2E inh	TDP1 block	BLM helicase inh	RECQ1 helicase	APE1 inh	L3MBTL1 block
N[C@]1(C(=O)O)CCc2cc(P(=O)(O)O)ccc21	40µM*	-4%[56.1 µM]	-9%	-7%	-14%	/
O=C(c1ccccc1)N1CCc2cc(CNS(=O)(=O)c3ccccc3Cl)ccc21	/	5%	-5%	/	/	/
COc1ccc(N2C(=O)CC(Sc3ncn[nH]3)C2=O)c(OC)c1 (centres undefined)	2.8µM*	3%	-5%	i	3%	-2%
O=c1/c(=C/c2ccco2)sc2nc3cc(Br)cnc3n12	/	/	/	/	14%	/
Cc1ccc(NS(=O)(=O)c2cc3c(cc2N2CCC2)NC(=O)CC3)cc1C	/	1%	/	/	/	/
O=C(N/N=C/c1ccc(O)c([N+](=O)[O-])c1)c1ccncc1	-21%	/	-3%	i	1%	/
CCOC(=O)CCCCC(=O)c1[nH]c(=O)[nH]c1C[n+]1ccccc1	5%	2%	0%	i	-1%	/
Cc1ccccc1NC(=O)/C(=C/c1ccccc1)c1ccccc1	-5%	-2%	-5%	-7%	-4%	12%
COc1ccc(CC(=O)NCc2nc3cccnc3n2Cc2ccc(C)cc2)cc1OC	/	/	-2%	/	/	/
Cc1ccc(C(=O)OCC(=O)NCCN2C(=O)CSC2=O)cc1	-9%	8%	-9%	-12%	1%	-3%
O=C(O)c1ccc2ncsc2c1	14µM*	45µM*	-7%	i	2%	10µM*
COc1ccc(C)cc1N=Nc1ccc(O)c2ncccc12	25µM*	11%	-5%	-2%	1%	/
C/C(CCN1CCCc2nc(C)c(C)cc21)=N\O[C@@H](C)c1cn([C@@H]2COC[C@@H]2O)nn1	/	11%[21 µM]	3%[12.4 µM]	7%[11.5 µM]	23%[12.4 µM]	/
Cc1nn(-c2ccccc2)c2c1C(c1ccc([N+](=O)[O-])cc1)C(C#N)=C(N)O2 (centres undefined)	18µM*	5%	-7%	0%	-1%	-16%
OCc1cn(Cc2ccc(O)c3ncccc23)cn1	/	/	/	/	35%	7.1µM*
CN(C)c1ccc(-c2cc(O)c3ncccc3c2)cc1	/	0%	/	/	23%	-6%
O=C1CNC(=S)N1CCc1ccc(O)c(O)c1	13µM*	/	-3%	-2%	?	/
Cn1cncc1C#Cc1c(C=O)[nH]c2ccccc12	/	-3%	/	/	-9%	3%
CCCCCCCOC1(c2ccccc2)OC(=O)c2ccccc21 (centres undefined)	4%	-6%	-9%	-7%	-2%	29%
O=C(CCC(=O)Nc1cccc(Cl)c1)N/N=C/c1cc([N+](=O)[O-])ccc1O	18µM*	10%	-7%	-14%	8%	/
